Bioassay records deposited in PubChem by several laboratories.
GDH-TPI counter – counter-screen for M. tuberculosis FBA inhibitors: GDH-TPI coupled enzymes. GDH-TPI coupled enzyme counterscreen, NADH absorbance. inhibition, % at 4.8 µM. 1.2% of 360,000 active. AID 588335; in the data active = inhibition above about 30%;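 also: 0% = DMSO wells and 100% = wells lacking the enzyme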
BJeLR viability – BJeLR cell viability loss; AID 1554; inhibition, % (test concentration not listed); BJeLR (HRASV12) viability, CellTiter-Glo ATP luminescence, 48 h; 0.17% of 300,000 active; in the data active = inhibition above about 50%
Mtb FBA inh – inhibits M. tuberculosis FBA enzyme; purified M. tuberculosis FBA, fluorescence read-out; inhibition, % at 1 µM; P9WQA3; 2.3% of 360,000 active; in the data active = inhibition above about 27%;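 also: 0% = vehicle and 100% = reference inhibitor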
Target sequence (P9WQA3 whole entry, looked up): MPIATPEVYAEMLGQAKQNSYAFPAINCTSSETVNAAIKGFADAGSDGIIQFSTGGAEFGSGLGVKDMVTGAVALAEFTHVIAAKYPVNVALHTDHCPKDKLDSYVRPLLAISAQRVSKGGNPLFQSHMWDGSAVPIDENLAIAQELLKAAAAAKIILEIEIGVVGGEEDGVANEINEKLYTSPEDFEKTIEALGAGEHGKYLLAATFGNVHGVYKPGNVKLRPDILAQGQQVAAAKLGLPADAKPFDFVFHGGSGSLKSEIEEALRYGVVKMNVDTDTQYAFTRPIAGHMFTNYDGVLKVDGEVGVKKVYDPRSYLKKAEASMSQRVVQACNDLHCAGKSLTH
PrPC TRFRET – cell surface PrPC inhibition, primary TR-FRET screen | AID 720596 | P04156 | inhibition, % at 13.8 µM | 0.43% of 370,000 active | TR-FRET read-out; in the data active = inhibition above about 24%; also: 0% = median of the test wells and 100% = reference compound wells
PrP 5UTR inh – inhibition of PrP 5' UTR reporter expression; 0.35% of 340,000 active; cell-based PrP 5' UTR mRNA reporter, plate reader; inhibition, % (test concentration not listed); in the data active = inhibition above about 52%; also: 0 = median of the neutral control wells
PfHsp40 rescue – compounds rescuing yeast from Plasmodium falciparum HSP40 toxicity; S. cerevisiae expressing PfHsp40, growth rescue, ATP luminescence; growth rescue, % at 12.5 µM; 0.68% of 340,000 active; in the data active = growth rescue above about 28%, passing the limit was not always enough;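 also: yeast W303a lacking pdr1 and pdr3 grown in galactose medium; growth measured after three days at 30 °C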
* marks the source's active call; other numbers are inactive results; x = not tested or not shown; + = active, no number. This is a sample that favours compounds with a hit; in the whole collection about 4.5% have one here.

SMILES | GDH-TPI counter | BJeLR viability | Mtb FBA inh | PrPC TRFRET | PrP 5UTR inh | PfHsp40 rescue
O=C(N/N=C/c1ccc2c(c1)OCO2)c1cccc2ccccc12 | 11 | 1 | 1 | 6 | -26 | -1
CCc1ccccc1-c1cc(C(=O)OC)c2n(c1=O)CCC2 | x | x | x | -4 | x | x
O=P(NCc1ccccc1)(OCc1ccccc1)OCc1ccccc1 | 4 | x | 2 | 4 | -21 | 0
CC1CCCN(CC(O)COc2ccc(S(=O)(=O)N3CCCC3)cc2[N+](=O)[O-])C1 (centres undefined) | 11 | x | 6 | -6 | -28 | 1
COc1ccc(-c2c(C#Cc3ccsc3)c3cc(-c4ccc5[nH]ccc5c4)ccc3n2C)cc1 | 47* | x | 18 | 9 | -16 | -1
COc1cccc(N2CCN(CC(=O)NCc3cccc(OC)c3OC)CC2)c1 | x | x | x | -2 | x | x
COc1cccc(CNC(=O)COc2ccc(C(=O)c3ccccc3)cc2)c1 | 0 | 0 | 0 | 1 | -30 | 499*
COc1ccc(-c2cn3cccnc3n2)cc1NC(=O)c1cccs1 | 19 | 2 | 18 | -19 | -12 | 1
CCOC(=O)[C@@]12CCCC=C1N(CCc1ccc(Cl)cc1)C(=O)[C@H]2CC(=O)NCc1cccc(C(F)(F)F)c1 | x | x | x | 2 | x | x
Cc1ccccc1N(CC(=O)NC1CCCC1)C(=O)C1(C)CC(=O)N=C2C=CC(Cl)=CN21 (centres undefined) | 8 | 1 | 155* | 2 | 0 | 0
COc1cc(OC)cc(-c2c(C#Cc3ccsc3)c3cc(-c4ccc5c(c4)OCO5)ccc3n2C)c1 | 39* | x | 11 | 2 | -5 | -2
O=C(N/N=C/c1ccc(Sc2ccccn2)o1)c1cc2ccccc2cc1O | 51* | -17 | -2 | x | -9 | 0
O=C(N/N=C/c1ccc2c(c1)OCO2)c1ccc2c(c1)OCCO2 | 42* | -1 | 3 | 21 | -30 | 0
CC1=CN2C(=NC(=O)CC2(C)C(=O)N(CC(=O)NC2CCCC2)Cc2ccccc2)C=C1 (centres undefined) | -2 | -1 | 124* | 8 | 4 | 0
COc1cc(/C=N/NC(=O)/C(=C\c2ccc3c(c2)OCO3)NC(=O)c2ccccc2)ccc1O | 47* | 10 | -4 | -16 | -22 | -2
Cc1cc([N+](=O)[O-])nn1Cc1ccc(C(=O)N/N=C/c2ccc(N(C)C)cc2)cc1 | 40* | -4 | -6 | 1 | -14 | -1
COc1ccc(NC(=O)C(c2ccnc3ccccc23)n2c(=O)c(-c3ccccc3)nc3ccccc32)cc1 (centres undefined) | x | x | x | 10 | x | x
Fc1cccc(/C=N/Nc2ncnc3nc[nH]c23)c1 | 42* | 10 | 0 | -7 | -22 | 0
Cc1ccc(NC(=S)NCCc2ccccc2)nc1 | 0 | 3 | -1 | -6 | -10 | 1
O=S(=O)(c1ccccc1)c1cnc2ccccc2c1 | 5 | 6 | -2 | 0 | -38 | -1
Oc1c(CN2CCOCC2)cc(COCc2ccccc2)c2cccnc12 | 8 | 16 | -2 | -1 | 10 | 65*
O=C(COC(=O)c1ccc(Sc2ncn[nH]2)c([N+](=O)[O-])c1)Nc1ccc(Cl)c(Cl)c1 | x | x | x | 1 | x | x
CC1CN(S(=O)(=O)c2ccc(C(=O)Nc3nccs3)cc2)CC(C)O1 (centres undefined) | 43* | -4 | 2 | 4 | -1 | -2
CC(C)C[C@@H]1COc2cc(Br)ccc2S(=O)(=O)N1Cc1cn(CCC2OCCO2)nn1 | x | x | x | 4 | x | x
Cc1ccc(OCC(=O)Nc2ccc(CN3CCOCC3)cc2)cc1C | 2 | 8 | -2 | 7 | -9 | -1
SMILES | GDH-TPI counter | BJeLR viability | Mtb FBA inh | PrPC TRFRET | PrP 5UTR inh | PfHsp40 rescue
O=C(O)c1ccccc1NC(=O)C1CCCO1 (centres undefined) | 2 | 5 | 5 | 7 | -17 | -1
Cc1ccc(S(=O)(=O)N2C(c3ccc(Cl)c(Cl)c3)CC=C(C(=O)O)C2c2ccc(Cl)cc2)cc1 (centres undefined) | x | x | x | -5 | x | x
COc1cc(C(=O)Nc2ccc3c(c2)nc(C)n3C)cc(OC)c1OC | 11 | 32 | 1 | 8 | -33 | 0
CCN(CC)c1ccc(NC(=O)CSc2nnc(-c3ccc(Cl)cc3)n2Cc2ccco2)cc1 | x | x | x | -2 | x | x
Clc1ccccc1-c1ccc(/C=N/n2cnnc2)o1 | 55* | 2 | 1 | -11 | -10 | 2
Cc1nc(N)sc1C(=O)N/N=C/c1ccc([N+](=O)[O-])cc1 | 23 | 3 | 2 | -4 | x | x
C/C(=N/NC(=O)Cc1cccs1)c1cccc([N+](=O)[O-])c1 | x | x | x | 3 | x | x
Cc1cccc(Oc2nc(-c3ccccc3)cc(C)c2S(C)(=O)=O)c1C | -9 | -8 | 13 | 3 | -20 | 1
COc1cc(/C=C/C(=O)Nc2nnc(C(C)(C)C)s2)cc(OC)c1OC | 24 | -2 | 13 | -6 | -35 | 0
Cc1c(C(=O)OCC(=O)N2CC(=O)Nc3ccccc32)oc2ccc(Br)cc12 | -12 | 68* | -9 | -8 | -28 | 0
O=c1[nH]c2ccccc2nc1-c1ccc(Cl)cc1 | 38* | 5 | 24 | -8 | -46 | 0
CN(CCO)c1ccc2c(c1)Oc1ccccc1CN(Cc1cn(Cc3cccc(C(F)(F)F)c3)nn1)S2(=O)=O | x | x | x | 5 | x | x
CC(C)/C=C(/C(=O)c1ccc(Cl)cc1Cl)n1cncn1 | -7 | 2 | -1 | 1 | -10 | 399*
CSc1nc2nccc(-c3ccc(-c4ccccc4)cc3)n2n1 | 20 | -4 | 153* | 0 | -17 | 5
COc1ccc(/C=C2\SC(=O)N(CCNC(=O)C3CC(=O)N(c4ccccc4)C3)C2=O)cc1 (centres undefined) | 25 | -1 | -2 | 5 | -33 | 1
CC(O)Cc1nsc(NC(=O)c2ccc(Br)o2)n1 (centres undefined) | 42* | -5 | -1 | -7 | -7 | 0
Cn1c(=O)c2cc(NC(=O)OCCF)ccc2n1Cc1cccc(C(F)(F)F)c1 | 5 | x | 183* | 9 | x | x
O=C(N/N=C(\c1ccccc1)c1cccnc1)c1cccc(F)c1 | 9 | 67* | 1 | 3 | 44 | 315*
C/C(=N\NC(=O)c1ccc(C(=O)N/N=C(\C)c2ccco2)o1)c1ccco1 | 31* | -1 | 0 | 3 | 0 | -2
O=C(Nc1nnc(C2=COCCO2)o1)c1cccc(Br)c1 | 9 | 1 | 2 | -4 | -8 | 59*
Cc1ccc(-c2cc(C(=O)NN=Cc3c4ccccc4cc4ccccc34)[nH]n2)cc1C | x | x | x | -2 | x | x
O=C(CSc1ccc(-c2ccccn2)nn1)NCc1ccccc1 | -2 | -40 | 3 | 1 | -19 | 270*
CCNC(=S)N/N=C/c1ccc(OCCOc2ccccc2C)cc1 | 15 | -1 | -1 | 2 | -15 | 1
COc1ccc(/C=C2\SC(=S)N(CC(=O)NC3CCS(=O)(=O)C3)C2=O)cc1 (centres undefined) | 10 | -6 | 0 | -4 | -9 | 0
COc1ccc(-c2ccc(CCC(=O)O)n2NC(N)=O)cc1 | -1 | 6 | 14 | -3 | -34 | -1
CCC(=O)Nc1ccc(C(=O)N/N=C/c2ccc([N+](=O)[O-])cc2)cc1 | 51* | 15 | -2 | -29 | -22 | 0
COc1ccccc1OCCSc1nc2ccccc2n1CC(O)CO (centres undefined) | -10 | 0 | 1 | -6 | -25 | -1
